According to PubChem BioAssay (NCI):
Compounds without any hit were thinned out: in the full panel of roughly 83,000, 20% have a hit.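 Activity criterion: percent growth below 10, measured after cells in 96-well plates were exposed to a single compound concentration for 48 hours.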 Unmarked numbers belong to inactive results. The source made the active and inactive calls.

Key:
Assay in all cases: NCI-60 one-dose screen, 48 h (100 = growth as untreated, 0 = no growth, -100 = all killed)
Details in all cases: 10 µM unless noted
SK-MEL-2 melanoma = test system: SK-MEL-2 melanoma
EKVX NSCLC = test system: EKVX NSCLC
SN12C renal = test system: SN12C renal
UO-31 renal = test system: UO-31 renal
TK-10 renal = test system: TK-10 renal
ACHN renal = test system: ACHN renal
CAKI-1 renal = test system: CAKI-1 renal
A498 renal = test system: A498 renal
CCRF-CEM leukemia = test system: CCRF-CEM leukemia
MOLT-4 leukemia = test system: MOLT-4 leukemia
SR leukemia = test system: SR leukemia
OVCAR-8 ovarian = test system: OVCAR-8 ovarian
OVCAR-5 ovarian = test system: OVCAR-5 ovarian
OVCAR-4 ovarian = test system: OVCAR-4 ovarian
SK-OV-3 ovarian = test system: SK-OV-3 ovarian
IGROV1 ovarian = test system: IGROV1 ovarian
OVCAR-3 ovarian = test system: OVCAR-3 ovarian
HS 578T breast = test system: HS 578T breast
NCI/ADR-RES ovarian = test system: NCI/ADR-RES ovarian
RPMI-8226 leukemia = test system: RPMI-8226 leukemia

SMILES | growth (SK-MEL-2 melanoma) | growth (EKVX NSCLC) | growth (SN12C renal) | growth (UO-31 renal) | growth (TK-10 renal) | growth (ACHN renal) | growth (CAKI-1 renal) | growth (A498 renal) | growth (CCRF-CEM leukemia) | growth (MOLT-4 leukemia) | growth (SR leukemia) | growth (OVCAR-8 ovarian) | growth (OVCAR-5 ovarian) | growth (OVCAR-4 ovarian) | growth (SK-OV-3 ovarian) | growth (IGROV1 ovarian) | growth (OVCAR-3 ovarian) | growth (HS 578T breast) | growth (NCI/ADR-RES ovarian) | growth (RPMI-8226 leukemia)
Cc1cc(N2CCN(C)CC2)nc(NCc2cc(Nc3ccnc4cc(Cl)ccc34)ccc2F)n1 | -67.8% (active) | 27.4% | -20.8% (active) | -27.1% (active) | -29.5% (active) | -10.6% (active) | 12.9% | -40.7% (active) | -4.6% (active) | 10.2% | -32% (active) | 6.32% (active) | -3.76% (active) | 14.9% | 23% | 10.4% | -46.8% (active) | 11% | 18.7% | 
Fc1ccc2c(c1)c(-c1nc(-c3c[nH]c4ncccc34)cs1)cn2CCCN1CCOCC1 | 60.5% | 55.9% | 73.9% | 31.5% | 66.9% | 42.2% | 56.2% | 51% | 21.8% | 24.8% | 12.1% | 59.7% | 82.3% | 56.2% | 81.6% | 38.6% | 59.8% | 38.3% | 59.2% | 
C=NNc1ccccc1 | 123% | 92.8% | 89.6% | 71% | 127% | 78% | 84.1% | 77.1% | 71.5% | 105% | 74% |  | 109% | 102% | 102% | 88.7% | 102% |  | 84.4% | 97.6%
Cn1cc(-c2csc(-c3cn(C(=O)OC(C)(C)C)c4ccccc34)n2)c2ccnc(Cl)c21 | 96.5% | 62.8% | 55.1% | 58.4% | 52.8% | 32.7% | 80% | 88.4% | 61.7% | 66.8% | 26% | 48.2% | 51.3% | 9.63% (active) | 71.3% | 69.5% | 61.3% | 66.1% | 60% | 
CN(C)c1ccc(/C=C/C(=O)c2ccc(Nc3nc(Nc4ccc(F)cc4)nc(Nc4ccc(Cl)cc4)n3)cc2)cc1 | 52.6% | 67.2% | 101% | 59.2% | 97.9% | 75.3% | 70.9% | 83.4% | 4.13% (active) | -3.06% (active) | 4.77% (active) |  | 74.2% | 76.5% | 108% | 72.4% | 89.2% | 77.2% | 66.4% | 30.5%
Cc1ccc(/C=C/C(=O)c2ccc(NC(=O)CSc3nc4c([nH]3)c(=O)n(C)c(=O)n4C)cc2)c(C)c1 | 91.9% | 78.1% | 57.1% | 70.4% | 83.5% | 38.8% | 48.1% | 40.2% | 65.3% | 62.1% | 30.4% | 40.3% | 124% | 36.9% | 30.9% | 36.3% | 13.8% | 27.4% | 82.7% | 
CNC(=O)c1c(NC(=O)c2ccc(C(C)(C)C)cc2)sc2c(CN(C)C)c(O)ccc12 | -53% (active) | 63.3% | 4.62% (active) | -78.5% (active) | 87.5% | -22.3% (active) | -13.1% (active) | 53.1% | -7.61% (active) | -35.5% (active) | 3.65% (active) |  | -30.9% (active) | 67.5% | 34.1% | 20.3% | 32.7% | 54.7% | 11.4% | -28.1% (active)
C=CCOC(=O)C1=C(C)NC(=O)NC1c1c(Cl)n(C)c2ccccc12 (stereo not drawn) | 112% | 98.2% | 96.9% | 80.9% | 102% | 99.7% | 94.3% | 101% | -49.5% (active) | 98.5% | 97.9% |  | 96% | 103% | 94.5% | 107% | 104% | 98.8% | 99.2% | 81.3%
O=C(CCCCNC(=O)c1cc(=O)c(O)co1)Nc1ccccc1 | 98.8% | 95.6% | 88.4% | 76.4% | 98.3% | 31.5% | 94.3% | 98.2% | 6.26% (active) | 20.3% | 14.3% |  | 119% | 79.3% | 119% | 99% | 47.4% | 92.9% | 87% | 50.4%
O=C(CCCCCCN1CC(=O)N2[C@@H](c3ccc(Cl)cc3)c3[nH]c4ccccc4c3C[C@H]2C1=O)NO | 80.7% | 85.6% | 65.7% | 59.7% | 110% | 78.8% | 60.9% | 67.2% | 18.7% | 32.3% | 20.2% |  | 69.9% | 59.3% | 82.9% | 53.8% | 66.7% | 67.9% | 93% | 22.4%
NNC(=S)N/N=C/c1ccccn1 | 59.6% | 31.6% | 30% | 14.7% | 46.9% | 17% | 14.2% | 70.4% | 12% | 12% | 5.56% (active) | 20% | 40.3% | 29.2% | 24.3% | 40.2% | 21.7% | 31.8% | 17.8% | 
O=C(/C=C/C12c3ccccc3C(c3ccccc31)C1C(=O)NC(=O)C12)c1ccc(F)cc1 (stereo not drawn) | -52.2% (active) | 19.1% | 11.2% | 15.8% | 16.8% | 4.11% (active) | 16.7% | -6.86% (active) | -0.929% (active) | 2.98% (active) | 0.421% (active) | -64.2% (active) | 28% | 30.3% | -1.75% (active) | 13.2% | -10.1% (active) | 23.7% | 5.4% (active) | 
Nc1c(C(=O)Nc2ccncc2)sc2nc3c(cc12)CCCCC3 | 93.7% | 74.2% | 78.9% | 66.6% | 85.9% | 88.6% | 81.6% | 74.5% | 54.4% | 40.3% | 43.6% |  | 83.4% | 55.8% | 75.8% | 98.9% | 88.9% | 85.1% | 75.5% | 47.2%
COc1ccc(C2C(C#N)=C(N)Oc3c2sc2c(Br)cccc32)cc1 (stereo not drawn) | 10.9% | 46.2% | 37.3% | 35.9% | 50.2% | 54% | 35.9% | 27% | 12.5% | 12.1% | 8.82% (active) |  | 50.5% | 64.4% | 35.2% | 42.7% | 10.6% | 41.8% | 6.27% (active) | 12.5%
O=C(Nc1ncc(Cc2ccccc2Cl)s1)c1cccs1 | 69.4% | 77.7% | 82.5% | 70.8% | 88% | 73.2% | 41.8% | 67.1% | 66.2% | 61.7% | 20.4% | 85.7% | 87.9% | 74.4% | 81.7% | 72.3% | 79.2% | 74.4% | 53.7% | 
CC12CCC(/C(=C/NNc3ccc([N+](=O)[O-])cc3[N+](=O)[O-])C1=O)C2(C)C (stereo not drawn) | 38.4% | 90.8% | 73.1% | 55.2% | 96.8% | 34.3% | 46.8% | 88.5% | 47.4% | 41.3% | 56.5% |  | 74.5% | 74.2% | 89.6% | 68.6% | 87.4% | 110% | 76.5% | 73.8%
